Test results reported in PubChem BioAssay (NCI).
About 83,000 compounds went through this panel and 20% of them were active in at least one assay; those are over-represented in the sample as a whole.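 Plates (96-well) were seeded with cells, treated with compound at one concentration, and incubated for 48 hours before percent growth was determined.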 Activity calls are given as the source filed them. Rule for the calls: active = growth percent below 10; inactive = the rest.

Experiments:
Assay in all cases: NCI-60 one-dose screen, 48 h (100 = growth as untreated, 0 = no growth, -100 = all killed)
NCI-H23 lung = conditions: 10 µM unless noted
NCI-H226 lung = conditions: 10 µM unless noted
NCI-H322M lung = conditions: 10 µM unless noted
HOP-62 NSCLC = conditions: 10 µM unless noted
NCI-H460 lung = conditions: 10 µM unless noted
HOP-92 NSCLC = conditions: 10 µM unless noted
NCI-H522 lung = conditions: 10 µM unless noted
A549/ATCC NSCLC = conditions: 10 µM unless noted
786-0 renal = conditions: 10 µM unless noted
COLO 205 colon = conditions: 10 µM unless noted
DU-145 prostate = conditions: 10 µM unless noted
K-562 leukemia = conditions: 10 µM unless noted
MALME-3M melanoma = conditions: 10 µM unless noted
MDA-MB-231 breast = conditions: 10 µM unless noted
RXF 393 renal = conditions: 10 µM unless noted
SF-268 CNS = conditions: 10 µM unless noted
SF-295 CNS = conditions: 10 µM unless noted
SF-539 CNS = conditions: 10 µM unless noted
UACC-257 melanoma = conditions: 10 µM
M14 melanoma = conditions: 10 µM unless noted

Measured: growth

CN(C)c1ccc(/C=C\N=Nc2ccc(Br)cc2)cc1
active: SF-539 CNS 5.55%
inactive: NCI-H23 lung 79.8% | NCI-H226 lung 79.7% | NCI-H322M lung 77.9% | HOP-62 NSCLC 95.1% | NCI-H460 lung 51.2% | HOP-92 NSCLC 76.1% | NCI-H522 lung 37.9% | A549/ATCC NSCLC 58.7% | 786-0 renal 57.3% | COLO 205 colon 82.1% | DU-145 prostate 45.8% | K-562 leukemia 16.7% | MALME-3M melanoma 86.5% | MDA-MB-231 breast 49.6% | RXF 393 renal 108% | SF-268 CNS 52.7% | SF-295 CNS 29.1% | UACC-257 melanoma 87.5% | M14 melanoma 41.4%

COc1cc(NC(=O)CSc2nc3ccc(C)cc3c(=O)n2-c2ccccc2)cc(OC)c1OC
inactive: NCI-H23 lung 84.1% | NCI-H226 lung 82.6% | NCI-H322M lung 101% | HOP-62 NSCLC 91.2% | NCI-H460 lung 101% | HOP-92 NSCLC 49.5% | NCI-H522 lung 68.7% | A549/ATCC NSCLC 83.9% | 786-0 renal 89.4% | COLO 205 colon 111% | DU-145 prostate 110% | K-562 leukemia 87.1% | MALME-3M melanoma 90.5% | MDA-MB-231 breast 77.3% | RXF 393 renal 86.2% | SF-268 CNS 86.2% | SF-295 CNS 92.2% | SF-539 CNS 93.6% | UACC-257 melanoma 83% | M14 melanoma 79.9%

Nc1c(C(=O)Nc2cccc(C(F)(F)F)c2)sc2nc3c(cc12)CCCCCC3
inactive: NCI-H322M lung 10.6% | NCI-H522 lung 36.2% | COLO 205 colon 48.5% | DU-145 prostate 20.8% | K-562 leukemia 17% | SF-268 CNS 12.7% | M14 melanoma 47.1%
active: NCI-H23 lung 8.82% | NCI-H226 lung 5.69% | HOP-62 NSCLC -1.22% | NCI-H460 lung 4.27% | HOP-92 NSCLC -14.2% | A549/ATCC NSCLC -45.2% | 786-0 renal -71.7% | MALME-3M melanoma -20.6% | MDA-MB-231 breast -12.9% | RXF 393 renal -49.1% | SF-295 CNS 2.51% | SF-539 CNS -86.9% | UACC-257 melanoma 7.85%

COc1ccc(C(=O)c2cc(OC)c(OC)c(OC)c2)cc1/C=C/C(=O)c1ccc(OC)c(OC)c1
inactive: NCI-H23 lung 32.2% | NCI-H226 lung 55.6% | NCI-H322M lung 54.7% | HOP-62 NSCLC 58.6% | NCI-H460 lung 18.4% | HOP-92 NSCLC 39.4% | A549/ATCC NSCLC 57.1% | 786-0 renal 55.9% | COLO 205 colon 31.3% | K-562 leukemia 12.3% | MALME-3M melanoma 56.6% | MDA-MB-231 breast 26.1% | RXF 393 renal 29.3% | SF-268 CNS 17% | UACC-257 melanoma 49.1% | M14 melanoma 36.2%
active: NCI-H522 lung 3.99% | DU-145 prostate -4.98% | SF-295 CNS -46.2% | SF-539 CNS -23.5%

COc1cc(NCCCN=C(N)NC(N)=NC(C)C)c2ncccc2c1
inactive: NCI-H23 lung 34.7% | NCI-H226 lung 92% | NCI-H322M lung 52% | HOP-62 NSCLC 96.2% | NCI-H460 lung 91.9% | HOP-92 NSCLC 36.9% | A549/ATCC NSCLC 78.6% | 786-0 renal 98.8% | DU-145 prostate 106% | K-562 leukemia 44.6% | MDA-MB-231 breast 64.9% | RXF 393 renal 94.8% | SF-268 CNS 44.1% | SF-295 CNS 87.5% | SF-539 CNS 21.7% | UACC-257 melanoma 45.1% | M14 melanoma 65.3%
active: NCI-H522 lung -13.1% | COLO 205 colon -1.53% | MALME-3M melanoma -24.2%

CNC(=O)Cc1nc(-c2cccc(NS(=O)(=O)c3c(F)cccc3F)c2F)c(-c2ccnc(Nc3ccccc3)n2)s1
inactive: NCI-H23 lung 56% | NCI-H226 lung 74.3% | NCI-H322M lung 60.8% | HOP-62 NSCLC 43.3% | NCI-H460 lung 94% | HOP-92 NSCLC 17.3% | NCI-H522 lung 54.8% | A549/ATCC NSCLC 55.3% | 786-0 renal 64% | DU-145 prostate 79.5% | K-562 leukemia 20.5% | SF-268 CNS 54.9% | SF-295 CNS 101% | SF-539 CNS 68.9%
active: COLO 205 colon 7.06% | MALME-3M melanoma 0.396% | MDA-MB-231 breast -14.3% | RXF 393 renal -6.63% | UACC-257 melanoma 7.77% | M14 melanoma 2.35%

CCOC(=O)C1=C(C)NC(=O)NC1c1ccc(OCC(=O)N/N=C/c2ccc(Cl)cc2)cc1 (stereo not given)
inactive: NCI-H23 lung 105% | NCI-H226 lung 95.8% | NCI-H322M lung 87.5% | HOP-62 NSCLC 89.9% | NCI-H460 lung 101% | HOP-92 NSCLC 90.1% | NCI-H522 lung 81.2% | A549/ATCC NSCLC 77% | 786-0 renal 97.6% | COLO 205 colon 105% | DU-145 prostate 106% | K-562 leukemia 94.9% | MALME-3M melanoma 101% | MDA-MB-231 breast 98.7% | RXF 393 renal 95.6% | SF-268 CNS 95.1% | SF-295 CNS 99.5% | SF-539 CNS 91.3% | UACC-257 melanoma 68.7% | M14 melanoma 94.6%

COc1ccc(/C=C\c2cc(OC)c(OC)c(OC)c2)c(NS(=O)(=O)c2ccc(C(C)(C)C)cc2)c1O
active: NCI-H460 lung 8.21% | NCI-H522 lung -7.56% | COLO 205 colon 1.63% | DU-145 prostate -0.37% | MDA-MB-231 breast 8.45% | SF-539 CNS 2.6%
inactive: NCI-H23 lung 23.5% | NCI-H226 lung 44.9% | NCI-H322M lung 64% | HOP-62 NSCLC 81.9% | HOP-92 NSCLC 10.8% | A549/ATCC NSCLC 27.4% | 786-0 renal 24.4% | K-562 leukemia 13.2% | MALME-3M melanoma 108% | RXF 393 renal 22.6% | SF-268 CNS 24.5% | SF-295 CNS 16.9% | UACC-257 melanoma 65.7% | M14 melanoma 14.9%

CCNC(=O)CCCCC(=O)c1c(C)[nH]c(/C=C2\N=C(c3ccc[nH]3)C=C2OC)c1C
inactive: NCI-H23 lung 35% | NCI-H226 lung 65.7% | NCI-H322M lung 37.9% | HOP-62 NSCLC 42.7% | K-562 leukemia 51.5% | MALME-3M melanoma 51.6% | SF-268 CNS 27.2% | SF-539 CNS 54.8% | UACC-257 melanoma 54.6%
active: NCI-H460 lung -65.1% | HOP-92 NSCLC -71.6% | NCI-H522 lung -91.7% | A549/ATCC NSCLC 9.45% | 786-0 renal -51.9% | COLO 205 colon 1.23% | DU-145 prostate 2.48% | MDA-MB-231 breast 0.721% | RXF 393 renal -48% | SF-295 CNS -22.1% | M14 melanoma 5.27%

O=c1[nH]c2ccccc2cc1-c1nnc(Cc2ccccc2)o1
inactive: NCI-H23 lung 74.7% | NCI-H226 lung 85.3% | NCI-H322M lung 92.3% | HOP-62 NSCLC 82.6% | NCI-H460 lung 92.2% | HOP-92 NSCLC 76.2% | NCI-H522 lung 71.2% | A549/ATCC NSCLC 83.3% | 786-0 renal 58.3% | COLO 205 colon 64.4% | DU-145 prostate 71.1% | K-562 leukemia 30.8% | MALME-3M melanoma 55.8% | MDA-MB-231 breast 79.6% | RXF 393 renal 76.1% | SF-268 CNS 78.4% | SF-295 CNS 99.7% | SF-539 CNS 80.8% | UACC-257 melanoma 80% | M14 melanoma 65.8%

NS(=O)(=O)c1ccc(CN2C(=O)c3cccc4cccc(c34)C2=O)cc1
inactive: NCI-H23 lung 107% | NCI-H226 lung 86.1% | NCI-H322M lung 93% | HOP-62 NSCLC 81.8% | NCI-H460 lung 110% | HOP-92 NSCLC 82.7% | NCI-H522 lung 89.9% | A549/ATCC NSCLC 92.1% | 786-0 renal 99.2% | COLO 205 colon 99.4% | DU-145 prostate 105% | K-562 leukemia 96% | MALME-3M melanoma 112% | MDA-MB-231 breast 94.3% | RXF 393 renal 97.6% | SF-268 CNS 92.4% | SF-295 CNS 110% | SF-539 CNS 88.8% | UACC-257 melanoma 103% | M14 melanoma 105%

NC(CC(N)C(=O)O)C(=O)O (stereo not given)
inactive: NCI-H23 lung 107% | NCI-H226 lung 103% | NCI-H322M lung 103% | HOP-62 NSCLC 117% | NCI-H460 lung 108% | HOP-92 NSCLC 115% | NCI-H522 lung 79.7% | A549/ATCC NSCLC 99.4% | 786-0 renal 105% | COLO 205 colon 115% | DU-145 prostate 115% | K-562 leukemia 91.8% | MALME-3M melanoma 104% | MDA-MB-231 breast 103% | RXF 393 renal 89.6% | SF-268 CNS 109% | SF-295 CNS 101% | SF-539 CNS 97.9% | UACC-257 melanoma 95.2% | M14 melanoma 104%

Cc1ccc(OCCn2c(C)nn(-c3ccc(Cl)cc3)c2=O)cc1
inactive: NCI-H23 lung 94.7% | NCI-H226 lung 108% | NCI-H322M lung 108% | HOP-62 NSCLC 103% | NCI-H460 lung 106% | HOP-92 NSCLC 84.1% | NCI-H522 lung 106% | A549/ATCC NSCLC 100% | 786-0 renal 100% | COLO 205 colon 115% | DU-145 prostate 135% | K-562 leukemia 107% | MALME-3M melanoma 99.8% | MDA-MB-231 breast 103% | RXF 393 renal 125% | SF-268 CNS 117% | SF-295 CNS 98.9% | SF-539 CNS 110% | UACC-257 melanoma 104% | M14 melanoma 102%

COc1cc(-c2nc(-c3nc4ccccc4[nH]3)cc3c2[nH]c2ccccc23)cc(OC)c1OC
inactive: NCI-H23 lung 41.3% | NCI-H226 lung 72.6% | NCI-H322M lung 73.8% | HOP-62 NSCLC 45.1% | NCI-H460 lung 30% | NCI-H522 lung 57.2% | A549/ATCC NSCLC 22.5% | 786-0 renal 82.6% | COLO 205 colon 26.9% | DU-145 prostate 53.8% | K-562 leukemia 31.9% | MALME-3M melanoma 32.7% | MDA-MB-231 breast 61.3% | RXF 393 renal 70.6% | SF-268 CNS 47.8% | SF-539 CNS 68.4% | UACC-257 melanoma 41.7% | M14 melanoma 23.4%
active: HOP-92 NSCLC 9.1% | SF-295 CNS 1.13%

COc1cc(Cn2c(SCC(=O)Nc3cc(OC)c(OC)c(OC)c3)nc3ccccc3c2=O)cc(OC)c1OC
inactive: NCI-H23 lung 77.1% | NCI-H226 lung 57.7% | NCI-H322M lung 82.1% | HOP-62 NSCLC 42.8% | NCI-H460 lung 57.8% | HOP-92 NSCLC 39.8% | NCI-H522 lung 34% | A549/ATCC NSCLC 62.9% | 786-0 renal 73.6% | COLO 205 colon 109% | DU-145 prostate 94.6% | K-562 leukemia 97.4% | MALME-3M melanoma 82.8% | MDA-MB-231 breast 58.2% | RXF 393 renal 61.6% | SF-268 CNS 54.7% | SF-295 CNS 85.9% | SF-539 CNS 66.1% | UACC-257 melanoma 102% | M14 melanoma 95%
